Screens from PubChem.
Pf growth 96h – Primary qHTS for delayed death inhibitors of the malarial parasite plastid, 96 hour incubation | P. falciparum luciferase reporter growth, 96 h | actives 6.9% (n = 320,000) | Potency, µM (titrated, usually from 28.7 µM), for inactives: top-dose activity change, negative = inhibition, most hits filed as inhibitors; also: potency is read from the fitted curve at half-maximal effect; % is scaled to controls: 0 for no effect and ±100 for the full control effect
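96 h incubation, 37 C, 5% CO2, of luciferase-reporter P. falciparum-infected RBCs (2% hematocrit, 0.05% parasitemia final) with test compounds; endpoint luminescence.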
Pf growth 48h – Primary qHTS for delayed death inhibitors of the malarial parasite plastid, 48 hour incubation; P. falciparum luciferase growth in erythrocytes, 48 h; Potency, µM (highest dose often 28.7 µM), for inactives: at the highest dose activity change, negative = inhibition, usual class: inhibitors; actives 5.9% (n = 310,000); also: potency is read from the fitted curve at half-maximal effect; % is scaled to controls: 0 for no effect and ±100 for the full control effect
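Luciferase-expressing parasites in RBCs, 2% Hct / 0.1% parasitemia final; RPMI 1640 + 0.5% Albumax; 37 C, 5% CO2, one generation; luminescence read-out, lower signal = inhibition.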
Cycloheximide cs – Cycloheximide Counterscreen for Small Molecule Inhibitors of Shiga Toxin; actives 12% (n = 300,000); cell reporter, cycloheximide protein synthesis inhibition counterscreen; max response, %; AID 2314, 2010; in the data active = max response mostly above about 13%, no sharp cut-off; inactive = mostly below about 14%; also: read at 38.3 µM for the half of the compounds with a filed dose; 0% is about no effect
Shiga toxin inh – A qHTS for Small Molecule Inhibitors of Shiga Toxin; inhibition, % at 38.7 µM; AID 2315, 2010; actives 9.2% (n = 290,000); Vero cells, Shiga toxin protein synthesis inhibition reporter; in the data active = inhibition mostly above about 28%, no sharp cut-off; inactive = mostly below about 43%; also: 0% is about no effect
An asterisk follows results filed as active. Most compounds without a hit are left out; they make up all but 21% or so of the library. Unless noted, calls follow the shape of the dose curve; as a rule, active = well fitted inhibition curve with a large enough effect; inconclusive = small, poorly fitted or top-dose-only effect, or another doubt; inactive = no such curve, though single readings can be large or run the other way.

OCCCCNCc1ccc(OCc2ccccc2)cc1 was read as Pf growth 96h 101%, Pf growth 48h 17%, Cycloheximide cs 14* and Shiga toxin inh 34.
For O=C(NCCc1ccncc1)c1ccccc1F the results were Pf growth 48h 13%, Cycloheximide cs -1 and Shiga toxin inh 12.
Screening Cc1nnc(NC(=O)CSc2nc3ccccc3o2)s1 returned Pf growth 96h inconclusive, Pf growth 48h 23%, Cycloheximide cs -1 and Shiga toxin inh -3.
Screening C[C@@H]1C(=O)N(S(=O)(=O)c2ccc([N+](=O)[O-])cc2)[C@H]1c1ccccc1 returned Cycloheximide cs 6 and Shiga toxin inh 29.
Screening CN(C)/C=N/c1ncc(C(=O)c2ccc(-c3ccccc3)cc2)s1 returned Pf growth 96h 33%, Pf growth 48h 33%, Cycloheximide cs 19 and Shiga toxin inh 24.
Screening COc1cc(/C=C/C(=O)OCC(=O)N2CCCC2)cc(OC)c1OC returned Pf growth 96h -12% and Pf growth 48h inconclusive.
Screening COc1ccc(NC(=S)NCC(c2ccco2)N2CCCC2)cc1 (stereo unspecified) returned Pf growth 96h inconclusive, Pf growth 48h 6%, Cycloheximide cs 6 and Shiga toxin inh 5.
CCCCC/C=C\C/C=C\C/C=C\C/C=C\CCCC(=O)C(F)(F)F was read as Cycloheximide cs 3 and Shiga toxin inh 25.
CC(C)CNC(=S)NC(=O)c1ccc(F)cc1 was read as Pf growth 96h 15%, Pf growth 48h 81%, Cycloheximide cs 62* and Shiga toxin inh 118*.
Screening O=C(Nc1ccccc1)C1=C[C@@H](C2CC2)C[C@@H](OCCCCO)O1 returned Pf growth 96h 82%, Pf growth 48h 61%, Cycloheximide cs 55* and Shiga toxin inh 58*.
CCOc1ccccc1NC(=S)NCc1cccn1C was read as Pf growth 96h -28%, Pf growth 48h -23%, Cycloheximide cs 7 and Shiga toxin inh -1.
Screening O=C(NNC(=O)c1ccccc1O)c1cc2ccccc2o1 returned Pf growth 96h 168% and Pf growth 48h 32%.
Screening O=S(=O)(NCc1ccccc1)c1cccc(S(=O)(=O)N2CCOCC2)c1 returned Pf growth 96h 0.059µM*, Cycloheximide cs -5 and Shiga toxin inh -16.
For O=[N+]([O-])c1cccc(-c2nnc(-c3ccccc3)o2)c1 the results were Pf growth 96h 11%, Pf growth 48h 89%, Cycloheximide cs 45* and Shiga toxin inh 67*.
CCN(CC)CCOc1c(Br)ccc2c1sc1nc3n(c(=O)c12)CCC3 was read as Pf growth 96h 13µM*, Pf growth 48h inconclusive, Cycloheximide cs -4 and Shiga toxin inh 1.
For COc1ccc(C(=O)c2cnc(C(C)C)n2C)cc1 the results were Pf growth 48h 21%, Cycloheximide cs 16* and Shiga toxin inh 82*.
For Clc1ccc(CNC2CCN(Cc3ccccc3)CC2)cc1 the results were Pf growth 96h inconclusive, Pf growth 48h 4.1µM* and Cycloheximide cs 1.
For Fc1cccc(Cl)c1CSc1nnc(CNc2ccccc2)o1 the results were Pf growth 96h 60%, Pf growth 48h 29%, Cycloheximide cs 17* and Shiga toxin inh 20.
Screening CC1Cc2ccccc2N1C(=O)CSc1nnc2n1C(C)(C)Cc1ccccc1-2 (stereo unspecified) returned Pf growth 96h 2.6µM*, Pf growth 48h inconclusive, Cycloheximide cs -4 and Shiga toxin inh -8.
For Cc1ccc(NC(=O)c2ccc(C(C)(C)C)cc2)cc1[N+](=O)[O-] the results were Pf growth 96h -25%, Pf growth 48h 89%, Cycloheximide cs 43* and Shiga toxin inh 12*.
`CCOc1cccc(/C(O)=C2/C(=O)C(=O)N(CCN3CCOCC3)C2c2ccncc2)c1` (stereo unspecified) gave Pf growth 96h 30%, Pf growth 48h 16%, Cycloheximide cs -3 and Shiga toxin inh 1.
`O=C(Cc1sc(-c2ccccc2)nc1-c1ccccc1)Nc1ccccc1` gave Pf growth 48h inconclusive, Cycloheximide cs -2 and Shiga toxin inh -16.
Screening COc1cc(OC)c(NC(=O)c2csc(C)c2)cc1Cl returned Pf growth 96h 13%, Pf growth 48h -8%, Cycloheximide cs 2 and Shiga toxin inh 26.
Cc1ccc(C)c(NC(=O)COC(=O)c2cc(=O)c3ccccc3o2)c1 was read as Pf growth 96h 31% and Pf growth 48h 37%.
`Cc1ccc(S(=O)(=O)N2CCC(C(=O)N3CCC[C@H]3C(=O)NCc3ccco3)CC2)cc1` gave Pf growth 96h 13µM*, Pf growth 48h 12µM*, Cycloheximide cs -3 and Shiga toxin inh 23.
For C=CCSc1nc2ccccc2n1C(=O)/C=C/c1cc(OC)c(OC)c(OC)c1 the results were Pf growth 96h -5%, Pf growth 48h inconclusive, Cycloheximide cs 49* and Shiga toxin inh 111*.
